In PubChem BioAssay (NCI):
The panel holds about 83,000 compounds, 20% with a hit somewhere; the sample as a whole holds those more often.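 A percent growth of 40 corresponds to 60% growth inhibition; 0 means no net growth; -100 means all cells died. Active threshold: below 10.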 The source made the active and inactive calls.

Key:
Experiment in all cases: NCI-60 one-dose screen, 48 h (100 = growth as untreated, 0 = no growth, -100 = all killed)
Settings in all cases: 10 µM
SR leukemia = tested on: SR leukemia
RPMI-8226 leukemia = tested on: RPMI-8226 leukemia
OVCAR-8 ovarian = tested on: OVCAR-8 ovarian
OVCAR-5 ovarian = tested on: OVCAR-5 ovarian
OVCAR-4 ovarian = tested on: OVCAR-4 ovarian
SK-OV-3 ovarian = tested on: SK-OV-3 ovarian
IGROV1 ovarian = tested on: IGROV1 ovarian
OVCAR-3 ovarian = tested on: OVCAR-3 ovarian
HS 578T breast = tested on: HS 578T breast
NCI/ADR-RES ovarian = tested on: NCI/ADR-RES ovarian
T-47D breast = tested on: T-47D breast
BT-549 breast = tested on: BT-549 breast
MDA-MB-435 melanoma = tested on: MDA-MB-435 melanoma
SW-620 colon = tested on: SW-620 colon
MCF7 breast = tested on: MCF7 breast
HCT-116 colon = tested on: HCT-116 colon
HCC-2998 colon = tested on: HCC-2998 colon
KM12 colon = tested on: KM12 colon

Measured: growth

O/N=C1\CCC2CCCCC2C1 (stereo unspecified)
inactive: SR leukemia 87.1% | RPMI-8226 leukemia 104% | OVCAR-8 ovarian 112% | OVCAR-5 ovarian 104% | OVCAR-4 ovarian 97.8% | SK-OV-3 ovarian 105% | IGROV1 ovarian 105% | OVCAR-3 ovarian 111% | HS 578T breast 108% | NCI/ADR-RES ovarian 109% | T-47D breast 94% | BT-549 breast 105% | MDA-MB-435 melanoma 104% | SW-620 colon 109% | MCF7 breast 93% | HCT-116 colon 103% | HCC-2998 colon 106% | KM12 colon 106%

Cc1cc(C)c2c(Nc3ncnc4c3sc3nc(C)cc(C)c34)n[nH]c2n1
inactive: SR leukemia 94% | RPMI-8226 leukemia 98.9% | OVCAR-8 ovarian 97.8% | OVCAR-5 ovarian 95.2% | OVCAR-4 ovarian 86.3% | SK-OV-3 ovarian 106% | IGROV1 ovarian 120% | OVCAR-3 ovarian 101% | HS 578T breast 105% | NCI/ADR-RES ovarian 100% | T-47D breast 89.8% | BT-549 breast 101% | MDA-MB-435 melanoma 98.7% | SW-620 colon 101% | MCF7 breast 103% | HCT-116 colon 103% | HCC-2998 colon 113% | KM12 colon 111%

COc1ccc(COC(=O)CC(C)C)cc1
inactive: SR leukemia 97.1% | RPMI-8226 leukemia 103% | OVCAR-8 ovarian 96.1% | OVCAR-5 ovarian 100% | OVCAR-4 ovarian 109% | SK-OV-3 ovarian 102% | IGROV1 ovarian 106% | OVCAR-3 ovarian 105% | HS 578T breast 104% | NCI/ADR-RES ovarian 98.8% | T-47D breast 96.7% | BT-549 breast 100% | MDA-MB-435 melanoma 107% | SW-620 colon 105% | MCF7 breast 99.7% | HCT-116 colon 96.3% | HCC-2998 colon 103% | KM12 colon 98%

COc1cc(-c2nc3cc(Cl)c(Cl)cc3[nH]2)ccc1OCC(=O)NN
inactive: SR leukemia 77.4% | RPMI-8226 leukemia 107% | OVCAR-8 ovarian 76.4% | OVCAR-5 ovarian 98.1% | OVCAR-4 ovarian 85.3% | SK-OV-3 ovarian 93.3% | IGROV1 ovarian 86.6% | OVCAR-3 ovarian 93% | HS 578T breast 95.1% | NCI/ADR-RES ovarian 87.8% | T-47D breast 66.9% | BT-549 breast 95% | MDA-MB-435 melanoma 63.6% | SW-620 colon 80.9% | MCF7 breast 73.4% | HCT-116 colon 96.1% | HCC-2998 colon 103% | KM12 colon 64.6%

CCOC(=O)c1cc2c(n1Cc1ccccc1)-c1oncc1CC2
inactive: SR leukemia 13.1% | RPMI-8226 leukemia 67.1% | OVCAR-8 ovarian 97% | OVCAR-5 ovarian 97.4% | OVCAR-4 ovarian 105% | SK-OV-3 ovarian 92% | IGROV1 ovarian 42.4% | HS 578T breast 76.8% | NCI/ADR-RES ovarian 45.3% | T-47D breast 93.8% | BT-549 breast 92.7% | SW-620 colon 32.9% | MCF7 breast 80.3% | HCT-116 colon 89% | HCC-2998 colon 83.6% | KM12 colon 31.4%
active: OVCAR-3 ovarian -0.497% | MDA-MB-435 melanoma -27.4%

NC1CCC(Nc2nc(NCc3ccc(-c4cccs4)nc3)c3ncn(C4CCCC4)c3n2)CC1 (stereo unspecified)
active: SR leukemia -33.2% | RPMI-8226 leukemia -20.5% | OVCAR-4 ovarian 5.74% | SK-OV-3 ovarian 4.04% | IGROV1 ovarian 8.26% | OVCAR-3 ovarian 2.56% | HS 578T breast 6.97% | T-47D breast -22.9% | BT-549 breast -27.4% | MDA-MB-435 melanoma -53.2% | SW-620 colon 6.7% | MCF7 breast -34% | HCT-116 colon 0.721% | HCC-2998 colon -43.1% | KM12 colon 5.58%
inactive: OVCAR-8 ovarian 12.2% | OVCAR-5 ovarian 22.6% | NCI/ADR-RES ovarian 38.1%

CCCc1c(C)nc2scc(-c3ccc(Cl)cc3)n2c1=O
inactive: SR leukemia 83.1% | RPMI-8226 leukemia 96.4% | OVCAR-8 ovarian 107% | OVCAR-5 ovarian 104% | OVCAR-4 ovarian 97.3% | SK-OV-3 ovarian 103% | IGROV1 ovarian 107% | OVCAR-3 ovarian 104% | HS 578T breast 101% | NCI/ADR-RES ovarian 101% | T-47D breast 86.5% | BT-549 breast 98.3% | MDA-MB-435 melanoma 108% | SW-620 colon 109% | MCF7 breast 95.2% | HCT-116 colon 99.1% | HCC-2998 colon 106% | KM12 colon 98.2%

Nc1ncncc1-c1ccc(F)cc1
inactive: SR leukemia 127% | RPMI-8226 leukemia 109% | OVCAR-8 ovarian 107% | OVCAR-5 ovarian 115% | OVCAR-4 ovarian 107% | SK-OV-3 ovarian 108% | IGROV1 ovarian 110% | OVCAR-3 ovarian 111% | HS 578T breast 113% | NCI/ADR-RES ovarian 107% | T-47D breast 96.7% | BT-549 breast 111% | MDA-MB-435 melanoma 102% | SW-620 colon 114% | MCF7 breast 110% | HCT-116 colon 108% | HCC-2998 colon 109% | KM12 colon 110%

Cc1cc(O)c(C2=NN(c3ccc(S(N)(=O)=O)cc3)C(c3ccc(N(C)C)cc3)C2)c(C)c1Cl (stereo unspecified)
inactive: SR leukemia 25.5% | OVCAR-8 ovarian 75.2% | OVCAR-5 ovarian 96.8% | OVCAR-4 ovarian 58.8% | SK-OV-3 ovarian 106% | IGROV1 ovarian 34.1% | OVCAR-3 ovarian 80.3% | HS 578T breast 82.5% | NCI/ADR-RES ovarian 85.6% | T-47D breast 37% | BT-549 breast 95.7% | MDA-MB-435 melanoma 69.3% | SW-620 colon 72.2% | MCF7 breast 37.2% | HCT-116 colon 41.1% | HCC-2998 colon 94.1% | KM12 colon 62.4%
active: RPMI-8226 leukemia -22.2%

CC(=O)OCC(COC(C)=O)(COC(C)=O)COC(C)=O
inactive: SR leukemia 86.6% | RPMI-8226 leukemia 97.6% | OVCAR-8 ovarian 103% | OVCAR-5 ovarian 102% | OVCAR-4 ovarian 112% | SK-OV-3 ovarian 99.6% | IGROV1 ovarian 104% | OVCAR-3 ovarian 103% | HS 578T breast 101% | NCI/ADR-RES ovarian 106% | BT-549 breast 112% | MDA-MB-435 melanoma 111% | SW-620 colon 108% | MCF7 breast 93.8% | HCT-116 colon 111% | HCC-2998 colon 101% | KM12 colon 102%
active: T-47D breast -11.3%

OC(CNC1CCCC1)Cn1c2ccccc2c2ccccc21 (stereo unspecified)
active: SR leukemia -32.5% | RPMI-8226 leukemia 1.44% | T-47D breast -1.44% | MDA-MB-435 melanoma -2.91% | SW-620 colon -25.5% | MCF7 breast -66.2% | HCT-116 colon -37.3% | HCC-2998 colon 1.39%
inactive: OVCAR-8 ovarian 24.2% | OVCAR-5 ovarian 103% | OVCAR-4 ovarian 36.2% | SK-OV-3 ovarian 59.7% | IGROV1 ovarian 30.9% | OVCAR-3 ovarian 36.4% | HS 578T breast 63.6% | NCI/ADR-RES ovarian 15.1% | BT-549 breast 53.8% | KM12 colon 21.6%

CCN(CC)CCOC(=O)c1ccc(N=Nc2ccc(O)c(OC)c2)cc1
inactive: SR leukemia 84.8% | RPMI-8226 leukemia 99.7% | OVCAR-8 ovarian 95.1% | OVCAR-5 ovarian 95.4% | OVCAR-4 ovarian 111% | SK-OV-3 ovarian 105% | IGROV1 ovarian 104% | OVCAR-3 ovarian 98.6% | HS 578T breast 98.7% | NCI/ADR-RES ovarian 101% | T-47D breast 86.6% | BT-549 breast 101% | MDA-MB-435 melanoma 103% | SW-620 colon 103% | MCF7 breast 95.6% | HCT-116 colon 93.9% | HCC-2998 colon 103% | KM12 colon 103%

COc1cc(Cl)cc(-c2nn(-c3cccc(NC(=O)Nc4cccc(C(F)(F)F)c4)c3)cc2-c2ccncc2)c1
inactive: OVCAR-5 ovarian 34.1% | SK-OV-3 ovarian 14.2% | IGROV1 ovarian 28.8% | HS 578T breast 23.1% | BT-549 breast 12.9% | SW-620 colon 11.2% | HCC-2998 colon 19%
active: SR leukemia -13.5% | RPMI-8226 leukemia -14.2% | OVCAR-8 ovarian -12.3% | OVCAR-4 ovarian 3.28% | OVCAR-3 ovarian -0.412% | NCI/ADR-RES ovarian 3.58% | T-47D breast -0.45% | MDA-MB-435 melanoma -20.9% | MCF7 breast 0.3% | HCT-116 colon 5.07% | KM12 colon 9.81%

Nc1cc2c(cc1Cl)-c1ccc(Cl)cc1C2=O
inactive: SR leukemia 109% | RPMI-8226 leukemia 88.8% | OVCAR-8 ovarian 92.1% | OVCAR-5 ovarian 100% | OVCAR-4 ovarian 98.8% | SK-OV-3 ovarian 98.6% | IGROV1 ovarian 107% | OVCAR-3 ovarian 104% | HS 578T breast 97.3% | NCI/ADR-RES ovarian 99.5% | T-47D breast 59.6% | BT-549 breast 100% | MDA-MB-435 melanoma 103% | SW-620 colon 95.8% | MCF7 breast 42.1% | HCT-116 colon 76.4% | HCC-2998 colon 101% | KM12 colon 96.4%

COc1ccc(C2CC(c3ccc(-c4ccccc4)cc3)=NN2c2ccc(S(N)(=O)=O)cc2)cc1 (stereo unspecified)
inactive: SR leukemia 80% | RPMI-8226 leukemia 57.2% | OVCAR-8 ovarian 70.2% | OVCAR-5 ovarian 90% | OVCAR-4 ovarian 70% | SK-OV-3 ovarian 79.5% | IGROV1 ovarian 46.3% | OVCAR-3 ovarian 89.9% | HS 578T breast 85.5% | NCI/ADR-RES ovarian 60.7% | T-47D breast 52.5% | BT-549 breast 98.5% | MDA-MB-435 melanoma 76% | SW-620 colon 81.1% | MCF7 breast 58.6% | HCT-116 colon 56.7% | HCC-2998 colon 58.2% | KM12 colon 37.5%

Oc1ccc(/C=N\Nc2ccccn2)c(O)c1
active: OVCAR-3 ovarian -2.36% | NCI/ADR-RES ovarian 0.0991% | MCF7 breast 0.224% | HCT-116 colon 4.54%
inactive: SR leukemia 11.7% | RPMI-8226 leukemia 26.2% | OVCAR-8 ovarian 26.6% | OVCAR-5 ovarian 61.4% | OVCAR-4 ovarian 32.7% | SK-OV-3 ovarian 32.4% | IGROV1 ovarian 22.7% | HS 578T breast 65.8% | T-47D breast 33.7% | BT-549 breast 23.7% | MDA-MB-435 melanoma 34.2% | SW-620 colon 35.3% | HCC-2998 colon 23.9% | KM12 colon 38.4%

COc1ccc(-c2[nH]ncc2/C=C/c2cc(C(F)(F)F)[nH]c(=O)n2)cc1
inactive: SR leukemia 71.9% | RPMI-8226 leukemia 96.5% | OVCAR-8 ovarian 102% | OVCAR-5 ovarian 100% | OVCAR-4 ovarian 93.6% | SK-OV-3 ovarian 100% | IGROV1 ovarian 93.1% | OVCAR-3 ovarian 95.1% | HS 578T breast 106% | NCI/ADR-RES ovarian 105% | T-47D breast 75.9% | BT-549 breast 80.4% | MDA-MB-435 melanoma 97.8% | SW-620 colon 98.4% | MCF7 breast 91.2% | HCT-116 colon 100% | HCC-2998 colon 103% | KM12 colon 103%
